Mcl1-Bid inh = Mcl-1/Bid binding inhibitors, primary screen, biochemical, TR-FRET, 1536-well | Induced myeloid leukemia cell differentiation protein Mcl-1 (Homo sapiens), Q07820 | TR-FRET Mcl-1/Bid-Dy647 peptide binding | inhibition, % at 21.7 µM | 220,000 tested, 0.97% active;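 active = compounds that cut the binding signal by more than half at the single screening dose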;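 also: His-tagged Mcl-1 with europium anti-His antibody binding Bid BH3 peptide; 0% = Mcl-1 plus peptide wells and 100% = peptide-only wells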
Mcl1 Noxa PPI = Mcl-1/Noxa binding inhibitors, primary screen, biochemical, TR-FRET, 1536-well. Induced myeloid leukemia cell differentiation protein Mcl-1 (Homo sapiens), Q07820. TR-FRET Mcl-1/Noxa peptide binding, 2 h. inhibition, % at 21.7 µM. 220,000 tested, 1.5% active. AID 1022, 2008;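 active = compounds that cut the protein-peptide binding signal by more than 50% relative to plate controls in a single-dose test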;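 also: His-tagged Mcl-1 with rhodamine Noxa BH3 peptide and terbium anti-His antibody; 0% = Mcl-1 plus Noxa peptide wells and 100% = peptide-only wells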
14-3-3 Bad inh = inhibitors of 14-3-3 zeta/Bad binding, primary screen, biochemical, TR-FRET, bovine 14-3-3 zeta; AID 781, 2007; 220,000 tested, 0.71% active; inhibition, % at 21.7 µM; TR-FRET 14-3-3zeta/Dy647-pBad peptide displacement, 1 h;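 active = inhibition above about 70%, limit read from the data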;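 also: 0% = full 14-3-3 plus peptide FRET controls and 100% = background without 14-3-3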
Mcl-1 Bim block = inhibitors of Bim peptide binding to Mcl-1, primary screen, biochemical, bead-based flow cytometry, multiplex | Induced myeloid leukemia cell differentiation protein Mcl-1 (Homo sapiens), Q07820 | Bim peptide-Mcl-1 binding | inhibition, % at 10 µM | 190,000 tested, 0.1% active; in the data active = inhibition above about 40%;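 also: 0% = no compound tracer wells and 100% = peptide blocker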
NCF1 inh = p47phox/p22phox peptide binding inhibitors, primary screen, biochemical, uHTS, NADPH oxidase regulatory subunit | fluorescence polarization, 2 h | inhibition, % at 24.7 µM | 220,000 tested, 0.53% active | AID 1274, 2008;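 active = inhibition above about 30%, limit read from the data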;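 also: 0% = p47phox with labelled peptide and 100% = labelled peptide alone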
Target sequence (P14598 whole entry, looked up): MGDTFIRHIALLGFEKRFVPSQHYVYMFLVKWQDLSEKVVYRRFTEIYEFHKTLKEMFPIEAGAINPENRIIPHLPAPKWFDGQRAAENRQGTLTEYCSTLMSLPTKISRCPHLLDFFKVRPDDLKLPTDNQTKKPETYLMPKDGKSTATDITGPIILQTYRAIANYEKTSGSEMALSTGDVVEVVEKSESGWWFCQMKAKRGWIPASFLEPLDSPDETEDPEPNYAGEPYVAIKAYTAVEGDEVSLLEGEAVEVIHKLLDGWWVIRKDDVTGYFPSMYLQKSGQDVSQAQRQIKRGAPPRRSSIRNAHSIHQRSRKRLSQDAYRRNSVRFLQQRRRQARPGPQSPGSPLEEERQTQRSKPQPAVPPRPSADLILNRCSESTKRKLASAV
* = called active by the depositor. In the library only some 3.2% were active in any assay of this set; here they are far more common.

Results for O=S(=O)(c1ccccc1)N1CCCCC1c1cccnc1 (stereo not given) ?
Mcl1-Bid inh: -6; Mcl1 Noxa PPI: -4; 14-3-3 Bad inh: 9; Mcl-1 Bim block: -4; NCF1 inh: 43*

Results for CN1CCN(c2nc(N)c(Br)c(Cl)n2)CC1 ?
Mcl1-Bid inh: -12; Mcl1 Noxa PPI: 4; 14-3-3 Bad inh: -6; NCF1 inh: -10

What do the screens show for `O=C1c2ccccc2C(=O)N1Cc1nc2ccccc2c(=O)n1-c1ccc(Br)cn1`?
Mcl1-Bid inh: -15; Mcl1 Noxa PPI: -18; 14-3-3 Bad inh: -4; Mcl-1 Bim block: 2; NCF1 inh: -12

What do the screens show for `c1cncc(C2CCCCN2Cc2ccc3c(c2)OCO3)c1` (stereo not given)?
Mcl1-Bid inh: 40; Mcl1 Noxa PPI: 17; 14-3-3 Bad inh: 71*; Mcl-1 Bim block: -2; NCF1 inh: -17

How did CCN1C(=O)N(CC)C(=O)C2(Cc3ccccc3N3CCN(c4ccccc4)CC32)C1=O (stereo not given) do in these assays?
Mcl1-Bid inh: -43; Mcl1 Noxa PPI: -8; 14-3-3 Bad inh: 0; NCF1 inh: -5

What do the screens show for `CN1C2CCC1C(COC(=O)c1ccccc1)C(O)C2` (stereo not given)?
Mcl1-Bid inh: 0; Mcl1 Noxa PPI: 10; 14-3-3 Bad inh: 91*; NCF1 inh: -6

Results for CCOP(=O)(OCC)C(O)c1ccc(Br)cc1 (stereo not given) ?
Mcl1-Bid inh: 5; Mcl1 Noxa PPI: 18; 14-3-3 Bad inh: 2; Mcl-1 Bim block: -6; NCF1 inh: -6

What do the screens show for `CN(C=O)CP(=O)(O)CN(C)C=O`?
Mcl1-Bid inh: 60*; Mcl1 Noxa PPI: 6; 14-3-3 Bad inh: -1; Mcl-1 Bim block: -2; NCF1 inh: 4

Results for O=C1NC(=O)N(Cc2ccco2)C(=O)/C1=C/C=C/c1ccco1 ?
Mcl1-Bid inh: -52; Mcl1 Noxa PPI: 52*; 14-3-3 Bad inh: 27; NCF1 inh: -7

What do the screens show for `COc1ccc(C(=O)CC2(CC(=O)c3ccc(OC)cc3)C(=O)N(C)C(=O)N(C)C2=O)cc1`?
Mcl1-Bid inh: -24; Mcl1 Noxa PPI: -6; 14-3-3 Bad inh: -1; Mcl-1 Bim block: 0; NCF1 inh: -14

How did Cc1cccc(OP(=O)(NCc2ccccc2)Oc2cccc(C)c2)c1 do in these assays?
Mcl1-Bid inh: 17; Mcl1 Noxa PPI: 18; 14-3-3 Bad inh: 3; Mcl-1 Bim block: 0; NCF1 inh: -7

How did CN1C(=O)N(C)C(=O)C2(Cc3c(ccc4ccccc34)N(C)C2)C1=O do in these assays?
Mcl1-Bid inh: -74; Mcl1 Noxa PPI: 51*; 14-3-3 Bad inh: -6; Mcl-1 Bim block: -1; NCF1 inh: 3

Results for CN1CCN2c3ccc(N)cc3CC3(C(=O)NC(=O)NC3=O)C2C1 (stereo not given) ?
Mcl1-Bid inh: 97*; Mcl1 Noxa PPI: 35; 14-3-3 Bad inh: 96*; NCF1 inh: 29

How did Nc1ccc(S(=O)(=O)N2CCCCC2c2cccnc2)cc1 (stereo not given) do in these assays?
Mcl1-Bid inh: -6; Mcl1 Noxa PPI: -6; 14-3-3 Bad inh: -7; Mcl-1 Bim block: -4; NCF1 inh: -13

How did CCn1c(O)c(C(c2ccccn2)c2c(O)n(CC)c(=S)[nH]c2=O)c(=O)[nH]c1=S do in these assays?
Mcl1-Bid inh: 4; Mcl1 Noxa PPI: -2; 14-3-3 Bad inh: 73*; Mcl-1 Bim block: 0; NCF1 inh: -6

Results for O=C1NC(=S)N(c2ccc(F)cc2)C(=O)/C1=C\c1ccoc1 ?
Mcl1-Bid inh: 37; Mcl1 Noxa PPI: 79*; 14-3-3 Bad inh: 76*; Mcl-1 Bim block: 0; NCF1 inh: -169

How did CCOP(=O)(OCC)C(O)c1ccc(N(C)C)cc1 (stereo not given) do in these assays?
Mcl1-Bid inh: 58*; Mcl1 Noxa PPI: -2; 14-3-3 Bad inh: -3; NCF1 inh: -15

How did O=C1c2ccccc2C(=O)N1Cc1nc2ccccc2c(=O)n1-c1cccnc1 do in these assays?
Mcl1-Bid inh: 73*; Mcl1 Noxa PPI: 40; 14-3-3 Bad inh: -2; Mcl-1 Bim block: -1; NCF1 inh: -13

Screening data (PubChem BioAssay)
